Experimental data as given in PubChem BioAssay (NCI).
About 83,000 compounds went through this panel and 20% of them were active in at least one assay; those are over-represented in the sample as a whole.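 Testing used 96-well plates and a 48-hour single-concentration exposure. Example: -40 means 40% of the starting cells died.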 Unmarked numbers belong to inactive results. Activity calls are given as the source filed them. The calls were made as follows: active = growth percent below 10; inactive = the rest.

Experiments:
Experiment in all cases: NCI-60 one-dose screen, 48 h (100 = growth as untreated, 0 = no growth, -100 = all killed)
Settings in all cases: 10 µM unless noted
DU-145 prostate = test system: DU-145 prostate
K-562 leukemia = test system: K-562 leukemia
MALME-3M melanoma = test system: MALME-3M melanoma
MDA-MB-231 breast = test system: MDA-MB-231 breast
RXF 393 renal = test system: RXF 393 renal
SF-268 CNS = test system: SF-268 CNS
SF-295 CNS = test system: SF-295 CNS
SF-539 CNS = test system: SF-539 CNS
UACC-257 melanoma = test system: UACC-257 melanoma
M14 melanoma = test system: M14 melanoma
HCT-15 colon = test system: HCT-15 colon
HT29 colon = test system: HT29 colon
SNB-75 CNS = test system: SNB-75 CNS
SNB-19 CNS = test system: SNB-19 CNS
U251 CNS = test system: U251 CNS
PC-3 prostate = test system: PC-3 prostate
SK-MEL-5 melanoma = test system: SK-MEL-5 melanoma
UACC-62 melanoma = test system: UACC-62 melanoma
LOX IMVI melanoma = test system: LOX IMVI melanoma
SK-MEL-28 melanoma = test system: SK-MEL-28 melanoma

| Compound | growth (DU-145 prostate) | growth (K-562 leukemia) | growth (MALME-3M melanoma) | growth (MDA-MB-231 breast) | growth (RXF 393 renal) | growth (SF-268 CNS) | growth (SF-295 CNS) | growth (SF-539 CNS) | growth (UACC-257 melanoma) | growth (M14 melanoma) | growth (HCT-15 colon) | growth (HT29 colon) | growth (SNB-75 CNS) | growth (SNB-19 CNS) | growth (U251 CNS) | growth (PC-3 prostate) [%] | growth (SK-MEL-5 melanoma) | growth (UACC-62 melanoma) | growth (LOX IMVI melanoma) | growth (SK-MEL-28 melanoma) |
| --- | --- | --- | --- | --- | --- | --- | --- | --- | --- | --- | --- | --- | --- | --- | --- | --- | --- | --- | --- | --- |
| O=C(N/N=C/c1ccncc1)c1ccc(C(F)(F)F)nc1Nc1cccc(C(F)(F)F)c1 | 40.6% | 13.9% | 4.45% (active) | 21.1% | -8.63% (active) | 23.4% | -24.1% (active) | 26.1% | 21.9% | 25.4% | 13.1% | 23.1% | 46.7% | 36% | 8.49% (active) | 20.5 | 10% | 15.1% | 20.5% | 44.9% |
| CCCCN(CCCC)CC(C)(C)C(O)c1ccc(OC)c2ccccc12 (stereo not given) | 69.2% | 31.2% | 47.3% | 70.8% | 65% | 85.3% | -7.15% (active) | 76.9% | 60.2% | 37% | 59.1% | 9.09% (active) | 101% | 76.3% | 50.3% | – | 50.7% | 56.1% | 66.6% | 85% |
| C=C(C)[C@@H]1CC[C@]2(C(=O)NC3CCCCC3)CC[C@]3(C)[C@H](CC[C@@H]4[C@@]5(C)CCC(=O)C(C)(C)[C@@H]5CC[C@]43C)[C@@H]12 | 104% | 84.2% | 84.2% | 87.4% | 98.3% | 94.3% | 97.8% | 96.1% | 94.2% | 97.7% | 97.1% | 85.7% | 85.6% | 84.2% | 84.9% | – | 95.9% | 76.9% | 92.2% | 97.1% |
| O=c1[nH]c2ccccc2n1C1CCN(CCOc2ccccc2)CC1 | 73.4% | 11.4% | 99.9% | 91.3% | 28% | 92.8% | 76.9% | 106% | 95.1% | 97% | 85.1% | 99.4% | 80.5% | 93.3% | 88.9% | – | 95.6% | 86% | 95.2% | 102% |
| N[C@@H](CCCCNCC(=O)O)C(=O)O | 103% | 100% | 97.6% | 89.1% | 108% | 102% | 100% | 92.7% | 101% | 104% | 98.8% | 116% | 84.1% | 99.2% | 99.9% | 121 | 101% | 94.4% | 100% | 104% |
| COC(=O)[C@]12CC[C@@H](C)[C@H](C)[C@@H]1C1=CC[C@@H]3[C@@]4(C)C(C=O)=C[C@@](C)(COC(=O)c5ccco5)C4=CC[C@@]3(C)[C@]1(C)CC2 | 10.7% | 11.1% | -43.5% (active) | -8.21% (active) | -56.3% (active) | -10.9% (active) | 11.7% | -15.3% (active) | -34.6% (active) | -33.9% (active) | -31.9% (active) | -0.473% (active) | 20% | 36.5% | -4.29% (active) | – | -87.1% (active) | -11.1% (active) | -86.3% (active) | -45.5% (active) |
| COc1cc(C(=O)/C=C/c2c(C(F)(F)F)nc3sccn23)cc(OC)c1OC | 10.7% | -16.1% (active) | 78.6% | 29.1% | -55.7% (active) | 16.1% | -2.07% (active) | -59.1% (active) | 13.4% | -39.2% (active) | -62.2% (active) | -11.8% (active) | 29.8% | 20.7% | 4.46% (active) | – | 5.95% (active) | -13.8% (active) | -57.9% (active) | -18.4% (active) |
| Cc1nc2ccccc2c(/C=C/c2ccc(Cl)cc2)c1C(=O)/C=C/c1ccc(F)cc1 | -8.13% (active) | 5.45% (active) | -6.33% (active) | 1.67% (active) | -48.9% (active) | 48.6% | 12.3% | -61.2% (active) | 15% | 5.81% (active) | -15.4% (active) | 5.82% (active) | 51.7% | -26% (active) | -76.8% (active) | – | 8.11% (active) | 0.679% (active) | -90.3% (active) | -27.7% (active) |
| CCc1c2c(nc3ccc(OC(=O)NCc4ccc(B5OC(C)(C)C(C)(C)O5)cc4)cc13)-c1cc3c(c(=O)n1C2)COC(=O)[C@]3(O)CC | 3.45% (active) | 10.8% | -44.1% (active) | 13% | -61.9% (active) | -5.02% (active) | -0.543% (active) | -47.1% (active) | -44.5% (active) | -16.1% (active) | 10.4% | 25.2% | -22.1% (active) | 1.93% (active) | -33.3% (active) | 14.7 | -87.4% (active) | -80.5% (active) | -71.6% (active) | 3.27% (active) |
| O=C(Nc1ccc(Nc2ccncc2)cc1)c1ccc(C(=O)Nc2ccc(Nc3ccncc3)cc2)cc1 | 85.8% | 53.5% | 5.82% (active) | 84.4% | 100% | 75% | 91.7% | 82.6% | 24.2% | 44.2% | 79.7% | 32.9% | 109% | 77.4% | 64.2% | 60.4 | 34.4% | 38.3% | 65.5% | 43.4% |
| Cc1ccc(Nc2nc(N)nc(CSCC(=O)NN)n2)cc1 | 103% | 96.6% | 111% | 98.9% | 103% | 97.9% | 99.3% | 95.1% | 108% | 114% | 101% | 106% | 85.2% | 98.5% | 92.9% | 93 | 101% | 90.8% | 95.2% | 99.9% |
| COc1cc(C2CC(c3cc(OC)c(OCCCOc4ccc(-n5c(/C=C/c6ccccc6)nc6ccccc6c5=O)cc4)c(OC)c3)=NO2)cc(OC)c1OC (stereo not given) | 120% | 78.7% | 143% | 110% | 116% | 107% | 81% | 108% | 106% | 127% | 84.7% | 104% | 86.9% | 110% | 103% | – | 95.6% | 82.6% | 94.6% | 104% |
| C=C(C)[C@@H]1CC[C@]2(C(=O)NC3CCCCC3)CC[C@]3(C)[C@H](CC[C@@H]4[C@@]5(C)CCCNC(C)(C)[C@@H]5CC[C@]43C)[C@@H]12 | 59% | -8.4% (active) | -6.88% (active) | 52.7% | 56.6% | 78.4% | 96.9% | 63.4% | -9.57% (active) | -52.3% (active) | -26.8% (active) | 2.51% (active) | 93.9% | 84.3% | 14.9% | 49.7 | 6.77% (active) | 11.7% | -91.8% (active) | 56.6% |
| COc1ccc2occ(C3=C(c4c[nH]c5ccccc45)C(=O)N(O)C3=O)c2c1 | 102% | 87.3% | 112% | 69% | 107% | 91.8% | 105% | 102% | 99% | 94.2% | 100% | 99.7% | 99.7% | 91.8% | 91.7% | – | 92.7% | 80.2% | 58.4% | 114% |
| Cc1cccc(-c2nc(N(C)c3ccc4ncsc4c3)c3ccccc3n2)n1 | 94.1% | 21.6% | 79.5% | 63.6% | 84.3% | 94.1% | 77% | 92.1% | 76.1% | 54.1% | 51.5% | 50.1% | 94% | 77.1% | 82.2% | – | 22.4% | 50.4% | 77.5% | 72% |
| COc1ccc(Cl)cc1NC(=O)C(Br)C(Br)C(=O)O (stereo not given) | 97.2% | -27% (active) | 46.2% | 46.2% | 44.4% | 19.7% | 99.8% | 77.7% | 60.8% | 75.9% | 67.5% | 108% | 103% | 122% | 49.9% | – | -82.2% (active) | 7.23% (active) | -69.8% (active) | 60.1% |
